PubChem BioAssay (EPA / NIEHS)
Records with an inconclusive call do not appear. Calls of active or inactive are those of the source. How the source made its calls: active means hit-call score of the fitted dose curve at least 0.9, where 1 is the maximum; inconclusive means response in the unintended direction; inactive means score below 0.9.

target: human p21 Activated Kinase 4 (PAK4), PAK4 (gene 10298) (UniProt O96013); experiment: NVS_ENZ_hPAK4: NovaScreen (NVS) Enzymatic Assay for human p21 Activated Kinase 4 (PAK4) (AID 2283189)
In short: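 Extracted PAK4 enzyme activity read by fluorescence with mobility-shift separation 1 h after chemical addition. Duplicate single-concentration screen at 25 uM, DMSO as negative control.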

human p21 Activated Kinase 4 (PAK4), PAK4 (gene 10298), sequence (O96013 whole entry, looked up): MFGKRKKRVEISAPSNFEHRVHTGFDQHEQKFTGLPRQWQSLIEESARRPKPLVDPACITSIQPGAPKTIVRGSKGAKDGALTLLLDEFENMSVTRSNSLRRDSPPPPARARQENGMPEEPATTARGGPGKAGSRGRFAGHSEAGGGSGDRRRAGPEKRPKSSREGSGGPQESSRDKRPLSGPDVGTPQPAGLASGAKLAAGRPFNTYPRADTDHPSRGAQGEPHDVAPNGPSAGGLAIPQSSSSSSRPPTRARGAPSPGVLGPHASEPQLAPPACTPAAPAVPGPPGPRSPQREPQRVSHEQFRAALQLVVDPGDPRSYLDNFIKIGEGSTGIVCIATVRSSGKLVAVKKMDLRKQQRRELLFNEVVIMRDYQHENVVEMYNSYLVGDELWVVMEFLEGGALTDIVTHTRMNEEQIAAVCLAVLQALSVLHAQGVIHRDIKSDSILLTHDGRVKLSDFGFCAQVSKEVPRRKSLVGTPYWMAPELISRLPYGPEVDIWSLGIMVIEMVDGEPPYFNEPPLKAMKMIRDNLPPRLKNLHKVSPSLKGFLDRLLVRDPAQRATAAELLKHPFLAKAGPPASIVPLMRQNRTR

| SMILES | outcome | AC50 |
| --- | --- | --- |
| C[C@]12C[C@H](O)[C@H]3[C@@H](CCC4=CC(=O)CC[C@@]43C)[C@@H]1CC[C@@H]2C(=O)CO | inactive | – |
| CCCCc1oc2ccccc2c1C(=O)c1cc(I)c(OCCN(CC)CC)c(I)c1 | inactive | – |
| O=c1c(O)c(-c2ccc(O)c(O)c2)oc2cc(O)cc(O)c12 | inactive | – |
| CC1(C)CC(N=C=O)CC(C)(CN=C=O)C1 (centres undefined) | – | 25 µM (active) |
| CC/C(=C\C(=N/O)C(N)=O)C(C)[N+](=O)[O-] (centres undefined) | inactive | – |

target: human Phosphatase and Tensin Homolog (PTEN), PTEN (gene 5728) (UniProt P60484); experiment: NVS_ENZ_hPTEN: NovaScreen (NVS) Enzymatic Assay for human Phosphatase and Tensin Homolog (PTEN) (AID 2283203)
In short: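 Loss of fluorescent product signal after mobility-shift separation reports PTEN activity, recombinant human enzyme, 1 h after compound addition. Single 25 uM duplicate screen, then concentration-response on actives; DMSO baseline.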

human Phosphatase and Tensin Homolog (PTEN), PTEN (gene 5728), sequence (P60484 whole entry, looked up): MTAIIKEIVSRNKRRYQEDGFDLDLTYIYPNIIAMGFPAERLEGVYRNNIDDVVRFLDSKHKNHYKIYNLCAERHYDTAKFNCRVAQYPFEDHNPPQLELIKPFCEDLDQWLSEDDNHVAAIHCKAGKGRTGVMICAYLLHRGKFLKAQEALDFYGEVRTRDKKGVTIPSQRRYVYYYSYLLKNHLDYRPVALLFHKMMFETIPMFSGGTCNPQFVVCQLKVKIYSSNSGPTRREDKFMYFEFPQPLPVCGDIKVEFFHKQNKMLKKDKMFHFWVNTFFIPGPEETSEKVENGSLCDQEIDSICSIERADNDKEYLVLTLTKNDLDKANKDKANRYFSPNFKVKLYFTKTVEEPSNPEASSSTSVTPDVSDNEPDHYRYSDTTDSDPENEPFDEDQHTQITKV

| SMILES | outcome | AC50 |
| --- | --- | --- |
| CCC(=O)O | inactive | – |
| Cc1cccc2c1ccc1ccccc12 | – | 13.8 µM (active) |
| CN(C)C(=S)SC(=S)N(C)C | – | 18.9 µM (active) |
| C=CC(=O)OCC(Br)CBr (centres undefined) | inactive | – |
| O=C1C=CC(=O)O1 | inactive | – |
| CCCCCC1=CCCC1=O | – | 16.3 µM (active) |
| CCN(CC)CC | – | 3.58 µM (active) |
| C=C(C)CCCC | inactive | – |
| CCCCC/C=C/C=C/C=O | – | 25 µM (active) |
| CC/C=C\C#N | inactive | – |
| CC(c1cc(C(C)(C)C)cc(C(C)(C)C)c1O)c1cc(C(C)(C)C)cc(C(C)(C)C)c1O | – | 5.29 µM (active) |
| C#C[C@]1(O)CC[C@H]2[C@@H]3CCC4=Cc5oncc5C[C@]4(C)[C@H]3CC[C@@]21C | – | 25 µM (active) |
| CCC(=O)OCC=Cc1ccccc1 | inactive | – |
| CCCCCCCCCCCCCCCC | inactive | – |
| CCOC(C=C(C)CCC=C(C)C)OCC | inactive | – |
| CCCCOCC | – | 37 µM (active) |
| COc1cccc(OC)c1O | inactive | – |

| SMILES | outcome | AC50 |
| --- | --- | --- |
| S=c1[nH][nH]c(=S)s1 | – | 2.47 µM (active) |
| CCNc1nc(NC(C)(C)C)nc(OC)n1 | inactive | – |
| Cc1cncc(C)c1 | inactive | – |
| Fc1ccc(Br)cc1 | inactive | – |
| CC(=O)OCC=C(C)CCC=C(C)CCC=C(C)C | inactive | – |
| CCCCCCCCCCc1ccccc1 | inactive | – |
| Oc1ccc2c(c1)CCC2 | – | 1.62 µM (active) |
| O=C1OC2(c3ccc(O)cc3Oc3cc(O)ccc32)c2ccccc21 | inactive | – |
| N#[N+]c1ccc2c(S(=O)(=O)[O-])cccc2c1O | inactive | – |
| Cc1ccccc1S(N)(=O)=O | inactive | – |
| CO[Si](OC)(c1ccccc1)c1ccccc1 | inactive | – |
| CCCC(C)C=O (centres undefined) | inactive | – |
| Nc1ccc(F)c([N+](=O)[O-])c1 | inactive | – |
| CC(C)c1ccccc1N | – | 12.4 µM (active) |
| OCCC(O)CO (centres undefined) | – | 14.7 µM (active) |
| NC(=O)c1ccccc1Cl | inactive | – |
| CCc1cccc(CC)c1N(COC)C(=O)CS(=O)(=O)O | inactive | – |
